{"source": "PubChem BioAssay AID940", "about": "(Emory University Molecular Libraries Screening Center, 2007)", "note": "The campaign covered roughly 260,000 compounds. About 2,200 (0.85%) were called active. Only a selection was taken, and actives are over-represented in it overall. Unmarked numbers belong to inactive results.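 How the source made its calls: active means compounds whose cAMP rise, as percent of the full-agonist control response, exceeds 60; inactive means the rest.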"}
{"target": "Prostaglandin E2 receptor EP2 subtype (Homo sapiens) (UniProt P43116)", "sequence (P43116 whole entry, looked up)": "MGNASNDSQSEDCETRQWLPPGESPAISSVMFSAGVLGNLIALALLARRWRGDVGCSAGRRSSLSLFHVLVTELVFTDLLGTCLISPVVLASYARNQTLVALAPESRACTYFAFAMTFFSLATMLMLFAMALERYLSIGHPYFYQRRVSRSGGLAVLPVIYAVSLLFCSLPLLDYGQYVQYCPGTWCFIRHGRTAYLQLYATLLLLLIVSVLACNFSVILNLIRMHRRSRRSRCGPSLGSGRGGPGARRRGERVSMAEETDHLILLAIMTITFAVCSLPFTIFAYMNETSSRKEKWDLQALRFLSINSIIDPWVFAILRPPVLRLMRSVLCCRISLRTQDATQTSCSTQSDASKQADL", "assay": "modulation of human EP2 prostaglandin signaling – cell-based, HTRF cAMP, PGE2 stimulation, primary screen (AID 940);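 further: rat C6 glioma line stably carrying human EP2 under a CMV promoter; the protocol text gives 20 µM as final concentration; 100% = response of wells given 1 µM PGE2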", "conditions": "EP2-expressing cells, cAMP HTRF FRET, PGE2 co-stimulation; at 25 µM; hits give high values"}
{"smiles": "Cc1cccc(-n2c(C)c3c(C)nnc(C)c3c2C)c1", "induction": "-24.2%"}
{"smiles": "O=C(Cc1cccs1)Nc1nnc(-c2ccccc2Cl)s1", "induction": "-20%"}
{"smiles": "O=C(NCCc1ccco1)c1nn(Cc2ccccc2)c(=O)c2ccccc12", "induction": "44.9%"}
{"smiles": "COC(=O)c1ccc(S(=O)(=O)NCc2ccccc2)n1C", "induction": "70.4% (active)"}
{"smiles": "COc1ccc(N(C(C)C(=O)N2CCN(C)CC2)S(C)(=O)=O)cc1", "note": "(stereo not given)", "induction": "-14.6%"}
{"smiles": "CCc1nn(CC(=O)NCc2cccnc2)c(=O)c2cc3ccsc3n12", "induction": "1.61%"}
{"smiles": "COC(=O)CSc1nc(C2CC2)nc2ccccc12", "induction": "4.21%"}
{"smiles": "S=C1Nc2cc(Cl)ccc2Sc2ccccc21", "induction": "11.7%"}
{"smiles": "CC(C)NC(=O)CN1N=C(c2ccccc2)Cn2c(cc3ccccc32)C1=O", "induction": "-36.4%"}
{"smiles": "C=CCn1cnc2sc(C)c(-c3ccc(Cl)cc3)c2c1=O", "induction": "72.1% (active)"}
{"smiles": "O=C(NCc1nc(-c2cccnc2)n[nH]1)C(c1ccccc1)C1CCCCC1", "note": "(stereo not given)", "induction": "24.6%"}
{"smiles": "COC(=O)C1=C(C)N(C)C(=S)NC1c1ccccc1", "note": "(stereo not given)", "induction": "-3.11%"}
{"smiles": "Cc1ccc2c(c1)C(=O)CC1(CCN(C(=O)N3CCOCC3)CC1)O2", "induction": "-15.2%"}
{"smiles": "CC(C)Oc1c(Br)cc(Br)cc1/C=N/NC(N)=S", "induction": "62% (active)"}
{"smiles": "CCc1cc(-c2n[nH]c(=S)n2CC(C)C)cs1", "induction": "-1.28%"}
{"smiles": "CCN1c2ncccc2C(=O)NC12CCN(C(=O)c1cccc3c1C(=O)N(C)C3)CC2", "induction": "-5.04%"}
{"smiles": "COc1ccc(Cn2nnnc2CN(Cc2cc3cc(C)ccc3[nH]c2=O)C2CCCCC2)cc1", "induction": "30.9%"}
{"smiles": "CCCCCCn1c(SCC(=O)c2ccccc2)nc2c1c(=O)[nH]c(=O)n2C", "induction": "-0.64%"}
{"smiles": "CCCOC(=O)Cn1cnc2sc(C)c(-c3ccc(Cl)cc3)c2c1=O", "induction": "27.2%"}
{"smiles": "CCC(C)(C)c1ccc(OCC(=O)N(C)C)c(C(C)(C)CC)c1", "induction": "76% (active)"}
{"smiles": "O=C(Nc1cccc2ccccc12)C1CCN(C(=O)c2cccc(Cl)c2)CC1", "induction": "-52%"}
{"smiles": "CCn1c2cc(C)sc2c2cnn(CC(=O)Nc3ccc(F)cc3)c(=O)c21", "induction": "-32.1%"}
{"smiles": "COc1cccc(-c2nc3cc(C)ccc3o2)c1", "induction": "3.47%"}
{"smiles": "C#CCSc1nnc(-c2sc3ccccc3c2Cl)o1", "induction": "40.2%"}
{"smiles": "COC(=O)c1sc2[nH]c(=S)n(N)c(=O)c2c1C", "induction": "78.1% (active)"}
{"smiles": "Cc1ccc(C(=O)c2c(NC(=O)c3ccccc3)sc(C)c2C)cc1", "induction": "8.95%"}
{"smiles": "COc1cccc(CN(Cc2ccco2)Cc2cncn2C)c1", "induction": "-1.11%"}
{"smiles": "CCN1CCCC1CN(Cc1ccccn1)Cc1cccn1-c1ccncc1", "note": "(stereo not given)", "induction": "7.11%"}
{"smiles": "Cc1cnc(C(=O)NC(C)c2nc(-c3ccncc3)n[nH]2)cn1", "note": "(stereo not given)", "induction": "-35.1%"}
{"smiles": "Cn1c(=O)c2c(nc(N3CCN(c4ccccc4)CC3)n2CCC#N)n(C)c1=O", "induction": "-28.3%"}
{"smiles": "CCOC(=O)C(=O)Nc1sc(C(=O)Nc2cc(C)ccc2C)c(C)c1C(=O)OC", "induction": "-1.65%"}
{"smiles": "NC(=O)Cn1c(=O)oc2ccccc21", "induction": "8.45%"}
{"smiles": "COc1cc(-c2nc3cnccn3c2NCC2CCCO2)ccc1O", "note": "(stereo not given)", "induction": "-29.6%"}
{"smiles": "CCOC(=O)C(C)NC(=O)c1cc2ccc(F)cc2[nH]1", "note": "(stereo not given)", "induction": "-92.7%"}
{"smiles": "CCOc1ccc2[nH]c(=O)c(CN(Cc3ccccc3)Cc3nnnn3C3CCCC3)cc2c1", "induction": "-7.93%"}
{"smiles": "CCOC(=O)C1=C(CN2CCCCCC2)NC(=O)NC1c1cccc([N+](=O)[O-])c1", "note": "(stereo not given)", "induction": "-9.45%"}
{"smiles": "O=c1c2ccccc2c(-c2ccc(Br)cc2)nn1Cc1ccccc1", "induction": "71.6% (active)"}
{"smiles": "COc1cccc(NC(=O)C(C)Oc2ccccc2)c1", "note": "(stereo not given)", "induction": "9.01%"}
{"smiles": "CC(C(=O)N1CCC(n2nc(-c3ccco3)ccc2=O)CC1)c1ccccc1", "note": "(stereo not given)", "induction": "-23.1%"}
{"smiles": "CS(=O)(=O)N1CCc2cc(C(=O)N3C4CCC3CC(c3ccc(F)cc3)C4)ccc21", "note": "(stereo not given)", "induction": "-36.1%"}
{"smiles": "CN(C)CCOc1ccc(Cl)cc1C(C)(C)C", "induction": "-0.86%"}
{"smiles": "O=C(c1cccs1)N1CCCC(c2nc(-c3ccc(F)cc3)no2)C1", "note": "(stereo not given)", "induction": "-45.6%"}
{"smiles": "C/C(=N\\NC(=S)NC(C)C)c1ccc(C(C)(C)C)cc1", "induction": "8.13%"}
{"smiles": "Cc1cc(NC(=O)CSc2nnc3c4c5c(sc4nc(C(C)C)n23)CCCC5)no1", "induction": "0.87%"}
{"smiles": "C/C(Cl)=C\\CSc1nc(N2CCOCC2)c2c(c1C#N)CC(C)(C)OC2", "induction": "67.7% (active)"}
{"smiles": "Clc1c(-c2nnc(-c3ccc(N4CCOCC4)cc3)o2)sc2ccccc12", "induction": "-13.2%"}
{"smiles": "CN(C)C(=O)CN1N=C(C(C)(C)C)Cn2c(cc3sccc32)C1=O", "induction": "-24.7%"}
{"smiles": "COC(=O)[C@H]1CCc2ccccc2N1C(=O)C1CCC1", "induction": "-15.3%"}
{"smiles": "CCc1cc2cc3c(cc2nc1SCC(=O)Nc1ccccc1Br)OCCO3", "induction": "-3.39%"}
{"smiles": "Cc1cc(NC(=O)CSc2nc3cc(Cl)ccc3c(=O)n2Cc2ccco2)no1", "induction": "-4.33%"}
{"smiles": "Cn1c(COc2cccc3ccccc23)nnc1SCC(=O)Nc1ccccc1Cl", "induction": "5.15%"}
{"smiles": "Cn1c(=O)[nH]c(=O)c2c1nc(NCCCO)n2Cc1cccc2ccccc12", "induction": "22%"}
{"smiles": "CC1(C)CC2CC(C)(CN2c2ncnc3ccc(Br)cc23)C1", "note": "(stereo not given)", "induction": "70% (active)"}
{"smiles": "Cc1ccc2[nH]c(=O)c(C(c3nnnn3Cc3ccc(F)cc3)N3CCCC3)cc2c1", "note": "(stereo not given)", "induction": "-4.96%"}
{"smiles": "Cc1cc2cc(CN(CCO)C(c3nnnn3CC3CCCO3)C(C)C)c(=O)[nH]c2cc1C", "note": "(stereo not given)", "induction": "-0.77%"}
{"smiles": "CC1(C)CCC[C@@]2(C)C1[C@@H](O)C[C@]1(C)C2CC[C@@H]2[C@@]3(C)CC[C@H](C(C)(C)O)[C@@H]3CC[C@@]21C", "note": "(stereo not given in full)", "induction": "16.7%"}
{"smiles": "CCOC(=O)c1c(-c2cccc(C)c2)csc1NC(=O)c1c(-c2ccccc2)noc1C", "induction": "34.1%"}
{"smiles": "Cc1nc(N)[nH]c(=O)c1Oc1cccc(C(F)(F)F)c1", "induction": "22.3%"}
{"smiles": "CC(C)(C)C(=O)c1cn(CC(=O)N2CCCCC2)c2ccccc12", "induction": "-9.2%"}
{"smiles": "Nc1cc(-c2ccco2)nn(CC(=O)NCc2ccccc2)c1=O", "induction": "4.9%"}
{"smiles": "CCc1ccc2oc(=O)cc(CN3CCCCC3C)c2c1", "note": "(stereo not given)", "induction": "64.2% (active)"}
{"smiles": "COc1ccc2c(c1)C(C)=CC(C)(C)N2C(=O)CNCc1ccc2c(c1)OCO2", "induction": "62.2% (active)"}
{"smiles": "Cc1noc(C)c1CSCC(=O)Nc1nc2ccc(Oc3ccccc3)cc2s1", "induction": "-9.73%"}
{"smiles": "Cc1cc(C)nc(SCCn2c(N3CCC(C)CC3)nc3c2c(=O)[nH]c(=O)n3C)n1", "induction": "1.48%"}
{"smiles": "CSc1ncc(C(=O)N2CC(CN3CCOCC3)c3ccccc32)cn1", "note": "(stereo not given)", "induction": "-3.66%"}
{"smiles": "CCC(c1nnnn1C(C)(C)CC)N(Cc1cccs1)Cc1cc2ccc(C)c(C)c2[nH]c1=O", "note": "(stereo not given)", "induction": "48.5%"}
{"smiles": "CN(C(=O)CSc1nc(C2CC2)nc2ccccc12)c1nc(-c2ccccc2)cs1", "induction": "0.29%"}
{"smiles": "CC(C)(C)Oc1ncc(Br)c(OC(C)(C)C)n1", "induction": "31.4%"}
{"smiles": "CC(C)Cc1nc(N2CCOCC2)c(C#N)c2c1CCC2", "induction": "64% (active)"}
{"smiles": "CC(C)(C)c1nc2ccccc2c(=O)n1N1C(=O)c2ccccc2C1=O", "induction": "65.2% (active)"}
{"smiles": "COc1ccccc1NC(=O)COc1ccc(/C=C/C2=CCN(C)CC2)cc1OC", "induction": "-73.1%"}
{"smiles": "O=c1oc2ccccc2n1CCCOc1cccc2ccccc12", "induction": "74.5% (active)"}
{"smiles": "COc1ccc(N=Nc2ccc(O)c(P(=O)(c3ccccc3)c3ccccc3)c2)cc1", "induction": "25.3%"}
{"smiles": "COc1ccc2[nH]c(=O)c(CN(C3CCCC3)C(c3nnnn3Cc3ccccc3)C(C)C)cc2c1", "note": "(stereo not given)", "induction": "40.1%"}
{"smiles": "CCOC(=O)c1c(N)nn(C(=O)c2ccccc2)c1-c1ccccc1", "induction": "69.9% (active)"}
{"smiles": "O=C(NCCO)C(=O)NCC1COc2ccccc2O1", "note": "(stereo not given)", "induction": "-12.4%"}
{"smiles": "CCN1CCN(c2c(Cl)cccc2NC(=O)c2ccc(Br)o2)CC1", "induction": "74.4% (active)"}
{"smiles": "Cc1oc2c(c1CC(=O)NCc1noc(-c3ccccc3)n1)C(=O)CC(C)(C)C2", "induction": "-16.5%"}
{"smiles": "Cc1ccc(-c2c(C)[nH]n3c(=O)c4c(nc23)CCC4)cc1", "induction": "-89.9%"}
{"smiles": "C=CCn1c(SCC(=O)Nc2ccccc2F)nc2sc(C)c(C)c2c1=O", "induction": "-87.9%"}
{"smiles": "O=c1cc(N2CCN(Cc3ccccc3)CC2)c(-c2ccccc2)n[nH]1", "induction": "-2.25%"}
{"smiles": "CSc1ccccc1C(=O)Nc1cccc(C(C)=O)c1", "induction": "10.1%"}
{"smiles": "CN(C(=O)C1CCCCC1)c1nc(-c2ccc(Cl)cc2)cs1", "induction": "-0.87%"}
{"smiles": "CC(C)NC(=S)N1CCN(C(c2ccccc2)c2ccccc2)CC1", "induction": "21.2%"}
{"smiles": "CCOCCCNC(=O)CSc1ncnc2c1sc1nc3ccccc3cc12", "induction": "-36%"}
{"smiles": "CCOC(=O)C1CCN(C(=O)Nc2c[nH]c3ccc(OC)nc3c2=O)CC1", "induction": "-39.3%"}
{"smiles": "CCOC(=O)C1=C(CN2CCc3ccccc32)NC(=O)NC1c1cccc([N+](=O)[O-])c1", "note": "(stereo not given)", "induction": "64.5% (active)"}
{"smiles": "CCn1nnnc1SCC(=O)Nc1cccc(C(C)=O)c1", "induction": "-7.36%"}
{"smiles": "CCN1CCN(C(=O)[C@H]2C[C@@H](c3ccc(OC)c(OC)c3)NS(=O)(=O)N2C)CC1", "induction": "-8.26%"}
{"smiles": "CCc1ccccc1NC(=O)/C(=C/c1ccccc1)c1ccccc1", "induction": "65.2% (active)"}
{"smiles": "CC(=O)Nc1ccc(NC(=O)CN2CCCC(C)C2)c(Cl)c1", "note": "(stereo not given)", "induction": "-9.9%"}
{"smiles": "CC(=O)c1ccc2c(c1)c1ccccc1n2CC(C)C", "induction": "66.9% (active)"}
{"smiles": "Cc1ccc(CN(Cc2cc3cc4c(cc3[nH]c2=O)OCCO4)Cc2nnnn2C2CCCC2)cc1", "induction": "2.08%"}
{"smiles": "CCCc1nn(CC(=O)NC2CC2)c(=O)c2cc3ccsc3n12", "induction": "-12%"}
{"smiles": "Cc1cc(NC(=O)CN2CCCC(C)C2)n(-c2nc3ccccc3s2)n1", "note": "(stereo not given)", "induction": "77.7% (active)"}
{"smiles": "CN1c2ncccc2C(=O)NC12CCN(C(=O)Cn1ncc3ccccc3c1=O)CC2", "induction": "-10.6%"}
{"smiles": "CCOc1ccc2cc(C#N)c(SCC(=O)OC)nc2c1", "induction": "47%"}
{"smiles": "Cc1occc1-c1nnc(SCC(=O)Nc2ccc3c(c2)OCO3)n1Cc1ccco1", "induction": "25.1%"}
{"smiles": "Cc1nn(CC(=O)NC2CCCC2)c(=O)c2cc3sccc3n12", "induction": "1.55%"}
{"smiles": "CCOC(=O)C1=C(CN2CCc3ccccc32)NC(=O)NC1c1ccc(Cl)cc1", "note": "(stereo not given)", "induction": "68.2% (active)"}
